Laboratory results taken from PubChem BioAssay (NCATS).
Results filed as inconclusive are left out. Values without a mark were called inactive. Calls of active or inactive are those of the source. Calls come from the whole dose curve; as a rule, active = well fitted inhibition curve with a large enough effect; inconclusive = small, poorly fitted or top-dose-only effect; inactive = flat fitted curve, though single readings scatter.

How the values were obtained:
Assay in all cases: Cytotoxic Profiling of Annotated Libraries Using Quantitative High-Throughput Screening (AID 1296008); note: nearly all actives have a fitted effect of over 60% in size
Conditions in all cases: Five cell lines viability, CellTiter-Glo ATP luminescence, 48-72 h; max response: hits give low values
CRL-7250 = normal cell line; test system: CRL-7250
Outline: (§1)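 Cells exposed to compounds for 48 or 72 hr at 37 degrees Celsius. Viability read as ATP-coupled luminescence with CellTiter-Glo after 10 min at room temperature.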

HEK293 = test system: HEK293
Outline: as §1

HaCat = test system: HaCat
Outline: as §1
% is set by controls: 0 for no effect and ±100 for the full control effect; potency is the fitted concentration of half-maximal effect.

With `Nc1cccc2c1C(=O)N(C1CCC(=O)NC1=O)C2=O` (stereo unspecified) the max response (CRL-7250) was 1.13%, the max response (HEK293) was -10.8% and the outcome (HaCat) was “inactive”.
`CC[C@H]1OC(=O)[C@H](C)[C@@H](O[C@H]2C[C@@](C)(OC)[C@@H](O)[C@H](C)O2)[C@H](C)[C@@H](O[C@@H]2O[C@@H](C)C[C@H](N(C)C)[C@@H]2O)[C@](C)(O)C[C@@H](C)C(=O)[C@H](C)[C@@H](O)[C@]1(C)O` was tested, and the max response (CRL-7250) was 0.799%, the max response (HEK293) was -7.85% and the outcome (HaCat) was “inactive”.
`COc1cccc2c1C(=O)c1c(O)c3c(c(O)c1C2=O)C[C@@](O)(C(=O)CO)C[C@@H]3O[C@H]1C[C@H](N)[C@@H](O)[C@H](C)O1` was tested, and the Potency (CRL-7250) was 1180 nM (active), the Potency (HEK293) was 132 nM (active) and the Potency (HaCat) was 372 nM (active).
With `NC[C@H]1O[C@H](O[C@H]2[C@@H](O)[C@@H](O[C@H]3O[C@H](CO)[C@@H](O)[C@H](N)[C@@H]3O)[C@H](N)C[C@@H]2N)[C@H](N)C[C@H]1O` the max response (CRL-7250) was -1.47%, the max response (HEK293) was 0.89% and the outcome (HaCat) was “inactive”.
`COC(=O)C=CC(=O)OC` was tested, and the max response (CRL-7250) was -5.16%, the outcome (HEK293) was “inactive” and the outcome (HaCat) was “inactive”.
In the case of `CCOC(=O)N1CCN([N+]([O-])=NOc2ccc([N+](=O)[O-])cc2[N+](=O)[O-])CC1`, the max response (CRL-7250) is reported as -5.72%, the Potency (HEK293) is reported as 3720 nM (active) and the max response (HaCat) is reported as 3.57%.
`CCOc1cc2ncc(C#N)c(Nc3ccc(OCc4ccccn4)c(Cl)c3)c2cc1NC(=O)C=CCN(C)C` was tested, and the Potency (CRL-7250) was 1050 nM (active), the Potency (HEK293) was 3320 nM (active) and the Potency (HaCat) was 5.3 nM (active).
`CC(=O)OCC(=O)[C@@]12N=C(C)O[C@H]1C[C@H]1[C@@H]3CCC4=CC(=O)C=C[C@]4(C)[C@@H]3[C@@H](O)C[C@@]12C` was tested, and the max response (CRL-7250) was 0.387%, the max response (HEK293) was -6.3% and the max response (HaCat) was -2.39%.
With `C[C@H](NCc1ccc2c(c1)nc(NC(=O)c1ccc(-c3cn[nH]c3)s1)n2CCc1ccccc1)C(C)(C)C` the Potency (CRL-7250) was 1870 nM (active), the Potency (HEK293) was 935 nM (active) and the Potency (HaCat) was 2960 nM (active).
In the case of `c1cc(CN2CCCNCCNCCCNCC2)ccc1CN1CCCNCCNCCCNCC1`, the max response (CRL-7250) is reported as -0.856%, the outcome (HEK293) is reported as “inactive” and the max response (HaCat) is reported as -12.9%.
For `CC(C)C[C@H](NC(=O)CNC(=O)c1cc(Cl)ccc1Cl)B1OC(=O)CC(CC(=O)O)(C(=O)O)O1` (stereo partly specified), the Potency (CRL-7250) was 1320 nM (active), the Potency (HEK293) was 469 nM (active) and the Potency (HaCat) was 4180 nM (active).
For `CN[C@@H]1C[C@H]2O[C@@](C)([C@H]1OC)n1c3ccccc3c3c4c(c5c6ccccc6n2c5c31)C(=O)N[C@H]4O`, the Potency (CRL-7250) was 264 nM (active), the Potency (HEK293) was 469 nM (active) and the Potency (HaCat) was 1480 nM (active).
For `NC1=N[C@H]2[C@H](CS[C@H]2CCCCC(=O)O)N1`, the outcome (CRL-7250) was “inactive”, the max response (HEK293) was -4.7% and the outcome (HaCat) was “inactive”.
For `Nc1ccc(C(=O)Nc2cccc(-c3nc(N4CCOCC4)c4oc5ncccc5c4n3)c2)cn1`, the outcome (CRL-7250) was “inactive”, the Potency (HEK293) was 3260 nM (active) and the max response (HaCat) was -11.9%.
`COC(=O)[C@@H]1CC2=CC(=O)CC[C@]2(C)[C@@]23O[C@@H]2C[C@@]2(C)[C@H](CC[C@@]24CCC(=O)O4)[C@@H]13` was tested, and the max response (CRL-7250) was -3.2%, the outcome (HEK293) was “inactive” and the outcome (HaCat) was “inactive”.
With `C[C@H]1C[C@H]2[C@@H]3CCC4=CC(=O)C=C[C@]4(C)[C@@H]3C(=O)C[C@]2(C)[C@@]1(O)C(=O)CO` the max response (CRL-7250) was -3.73%, the max response (HEK293) was 3.81% and the outcome (HaCat) was “inactive”.
Work on `O=c1ccn([C@@H]2O[C@H](CO)[C@H](O)[C@@H]2F)c(=O)[nH]1` yielded a max response (CRL-7250) of -4.58%, a max response (HEK293) of -5.58% and a max response (HaCat) of 4.18%.
In the case of `CCCc1nc(C(C)(C)O)c(C(=O)O)n1Cc1ccc(-c2ccccc2-c2nn[nH]n2)cc1`, the outcome (CRL-7250) is reported as “inactive”, the outcome (HEK293) is reported as “inactive” and the outcome (HaCat) is reported as “inactive”.
In the case of `CC(=O)[C@]1(O)Cc2c(O)c3c(c(O)c2[C@@H](O[C@H]2C[C@H](N)[C@@H](O)[C@H](C)O2)C1)C(=O)c1ccccc1C3=O`, the Potency (CRL-7250) is reported as 1480 nM (active), the Potency (HEK293) is reported as 132 nM (active) and the Potency (HaCat) is reported as 743 nM (active).
For `CCCCCCCCCCCCc1ccc(S(=O)(=O)Nc2nncs2)cc1`, the outcome (CRL-7250) was “inactive”, the outcome (HEK293) was “inactive” and the max response (HaCat) was -11%.
In the case of `CC(=O)NC(CS)C(=O)O` (stereo unspecified), the max response (CRL-7250) is reported as 1.57%, the max response (HEK293) is reported as -9.86% and the outcome (HaCat) is reported as “inactive”.
Work on `NC(=O)c1ncn([C@@H]2O[C@H](CO)[C@@H](O)[C@@H]2O)c1O` yielded a max response (CRL-7250) of -0.101%, a max response (HEK293) of 1.7% and a max response (HaCat) of 4.1%.
